Experimental data taken from PubChem BioAssay AID624116 (National Center for Advancing Translational Sciences (NCATS), 2012).
Results filed as inconclusive are left out. Activity calls are given as the source filed them. The call rests on the fitted dose curve; in most records, active means well fitted activation curve with a large enough effect; inconclusive means small, poorly fitted or top-dose-only effect; inactive means no such curve, though single readings can be large or run the other way.

Assay: qHTS Assay for Rab9 Promoter Activators: Hit Validation Using Renilla Luciferase Read-Out for Rab9
Details: Huh7 Rab9 promoter Renilla luciferase reporter, 24 h; series mostly up to 76.9 µM
In short: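 Luciferase reporter read-out: promoter activation measured by luminescence after 10 min with detection reagent at room temperature. Cells were Huh7 with a stable promoter-luciferase construct, treated 24 h at 37 deg C.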
Potency means the concentration at half of the fitted maximal effect.

Potency, active:
CC(=O)c1c(C)[nH]c(C(=O)Nc2cccc(S(=O)(=O)N(C)C)c2)c1C 20.7 µM

Potency, inactive:
CC(C)C1(CCNC(=O)c2cccs2)CCOC(C)(C)C1 (stereo not given), Cc1ccc2nc(Nc3ccc(Cl)cc3)c3nncn3c2c1, C=CCOC(=O)N1CCN(c2cccc(C(F)(F)F)c2)CC1, COC(=O)c1ccc(NC(=O)c2ccc3nc(C)sc3c2)cc1, CNC(=O)Cn1nc(C)c2ccccc2c1=O, COCC1CCN(C(=O)c2ccc3oc(Cc4ccccc4)nc3c2)C1 (stereo not given), CCOC(=O)C1(Cc2cccc(Cl)c2)CCCN(C(=O)CCSC)C1 (stereo not given), COc1cccc(C2Nc3ccccc3NC3=C2C(=O)CC(C)(C)C3)c1 (stereo not given), Cc1ccc(S(=O)(=O)/N=C2\C=C(Nc3cccc(C(=O)O)c3)C(=O)c3ccccc32)cc1, COc1ccccc1OCCCC(=O)NCc1ccco1, Nc1ccccc1C(=O)N/N=C1/C2CN3CCN(C2)CC1(Cc1ccccc1)C3, COc1ccc(NC(=O)CCCN2C(=O)C(c3ccccc3)Oc3cccnc32)cc1OC (stereo not given), Cc1ccc(C(=O)c2cn[nH]c2-c2ccccc2O)cc1, COc1ccccc1NC(=S)NCc1ccc(Cl)cc1, O=C(CSc1nnc(-c2ccc([N+](=O)[O-])cc2)o1)Nc1ccccn1, O=C(CSc1ncccn1)Nc1cccc2ccccc12, CC(Sc1ncnc2c1cnn2-c1ccccc1)C(=O)Nc1ccc(N2CCOCC2)cc1 (stereo not given), CC(=O)NC(CCCN1C(=O)c2ccccc2C1=O)c1nnn(C)n1 (stereo not given), CCOC(=O)c1ccc(-c2nnc(-c3ccc(Cl)cc3Cl)o2)cc1
